Bioassay records deposited in PubChem BioAssay by National Center for Advancing Translational Sciences (NCATS).
Only a selection was taken, and hits are over-represented in it overall.
Pf Dd2 inh = blocks in vitro growth of P. falciparum Dd2; Potency, µM (titrated, usually from 28.9 µM), for inactives: top-dose activity, negative = inhibition, actives largely listed as inhibitors; actives 4.3% (n = 120,000); P. falciparum Dd2 growth, SYBR Green, 72 h; active = well fitted inhibition curve with a large enough effect;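 note: plate controls were DMSO vehicle for no effect and reference drug for full effect; nearly all actives have a fitted effect of over 65% in size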
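Readout: SYBR Green fluorescence, 485 nm excitation, 535 nm emission, after ~16 h lysis at 37C. Before that, Dd2-infected red cells (2.5% hematocrit) grew 72 h with compound, 29 uM top final concentration.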
Active calls of the source: *; i = inactive; [ ] = dose if it differs, or a comment. Potency is the fitted concentration of half-maximal effect.

SMILES	Pf Dd2 inh
O[C@@H]1CN(CC2CCNCC2)CC[C@H]1c1ccc2ccccc2c1	11µM*
COC(=O)c1c(NC(=O)/C=C/c2ccc(OC)cc2)sc2c1CCC2	1%
O=C(NCCc1ccc(Cl)cc1)C1=NOC2CN(C(=O)C3CC3)CC12 (stereo not drawn)	3%
CC(C)Cc1nn2c(=O)cc(COC(=O)c3ccc(NC(=O)c4cccs4)cc3)nc2s1	50%
COCc1cc(=O)n(CC(=O)Nc2cc(C)ccc2C)c(N2CCOCC2)n1	-2%
CCCN(CC1CCOC1)C(=O)Nc1ccc(F)c(Cl)c1 (stereo not drawn)	15%[5.79 µM]
CCN(C(=O)Cn1ncc2c(=O)oc3ccc(C)cc3c21)c1cc(OC)ccc1OC	-18%
Cc1cc(C)c(NC(=O)Cn2nnc(-c3nc(-c4ccccc4)no3)c2N)c(C)c1	74%
COc1cccc(CN2CCC3(CC2)CC(O)CCO3)n1 (stereo not drawn)	-10%
CCn1c2c(c(=O)n1-c1ccccc1)CCN(Cc1ccccn1)C2	-21%[44.1 µM]
CCN(Cc1ccccc1)C(=O)CCC[C@@H]1[C@H]2CCCN3CCC[C@@H](CN1C(=O)c1ccccc1)[C@@H]23	2µM*
COCCN(C)C(=O)c1ccc2c(c1)C1(CCN(C)C1)CN2CC1CC1 (stereo not drawn)	-10%[44.1 µM]
CCC(Sc1nc2ccccc2c(=O)n1CCc1ccc(OC)c(OC)c1)C(=O)N(CC)CC (stereo not drawn)	-5%
CC(C)CC(=O)Nc1ccc2nc(SCC(=O)N3CCOCC3)sc2c1	-13%
CC(C)(Oc1nn(Cc2cccc(Cl)c2)c2ccccc12)C(=O)NC1CCOCC1	-21%[44.1 µM]
Cc1nc(CN2CCN(C(=O)c3cnc(-c4cccnc4)nc3)CC2)no1	4%
CO[C@H]1C(=O)N(C(C)C)[C@H]1C1CCN(Cc2ccc(F)cc2F)CC1	i
O=C(NCc1cccnc1)C1c2ccccc2C(=O)N(C2CCCC2)C12CCCCC2 (stereo not drawn)	-25%
COc1ccc(/C=C/c2nc(C#N)c(N3CCCCCC3)o2)cc1OC	-15%
COc1ccc(S(=O)(=O)N2CCC(c3noc(-c4cnccn4)n3)C2)cc1 (stereo not drawn)	i[5.79 µM]
COC(=O)c1ccc2nc(CO[C@H]3CN(Cc4ccc5ccccc5n4)C[C@H]3F)[nH]c2c1	8.9µM*
COCCNC(=O)N[C@@H]1CN(c2ncccn2)C[C@H]1CN(C)C	-17%
COc1ccc(-n2nc3ccc(NC(=O)COc4ccc(C)c(C)c4)cc3n2)cc1	6%
Fc1ccc(OCC2CCCN(c3ccc(Cn4ccnc4)cn3)C2)cc1 (stereo not drawn)	11µM*
O=C(Nc1cccc(Cl)c1)N1CCC(CN2CCOCC2)CC1	-5%
SMILES	Pf Dd2 inh
CN1CCc2nc3sc(C(=O)Nc4ccccc4OC(F)(F)F)c(N)c3cc2C1	-14%
Cc1ccc(NC(=O)CN2C(=O)c3cccnc3Sc3ccccc32)c(Br)c1	-13%
CC(C)COc1ccc(C(=O)N2CCN(CCc3ccncc3)CC2)cc1	24%
Cc1ccc(C(=O)NCc2nnnn2-c2ccccc2)cc1N1CCNC1=O	7%
Cc1ccccc1CN1CC[C@H](c2nnc(-c3cncn3C)o2)C1	0%[44.1 µM]
Cn1cc(-c2cnc3[nH]cc(CC(=O)NC4CCC4)c3c2)cn1	i
COc1cc(CN2C[C@@H](CO)[C@H](NC(=O)c3ccccc3)C2)ccc1F	5.6µM*
CS(=O)(=O)N(C1CC1)C1CCOC2(CCNCC2)C1 (stereo not drawn)	8%
Cc1ccc(-c2nc3scc(CCNC(=O)c4cccc(Br)c4)n3n2)cc1	-4%
Cc1nc2scc(CC(=O)N3CCCC3)n2c(=O)c1-c1cc(C)n(-c2cccc(F)c2)n1	i
CCCN(C)C(=O)c1c(-c2ccc(OC)cc2)noc1[C@H](C)O	-4%[44.1 µM]
NC1CCC(n2cc(C(=O)NC3CCCN(c4ncccn4)C3)nn2)CC1 (stereo not drawn)	-12%
COc1ccc(CN(C(=O)Nc2cccc(OC)c2)C2CCN(C(C)=O)CC2)cc1	-5%
COc1cc(-c2nc(-c3c(C)noc3C)cc3c2cc(C)n3C)ccn1	-5%[44.1 µM]
Cc1cc(C(=O)N2CCCN(S(=O)(=O)c3ccccc3)CCC(=O)NCC2)n(C)n1	-5%
Cc1cc(C)cc(NC(=O)CSc2nc(-c3cccc(Cl)c3)nc3c2Cc2c(CO)cnc(C)c2O3)c1	-26%
Cc1ccccc1Oc1ncccc1CNCc1cc2c(cc1Cl)OCO2	i
COc1cc(Cl)c(C)cc1NC(=O)CN1c2ccccc2S(=O)(=O)c2ccccc21	-7%
Cc1noc([C@@H]2CC(F)(F)CN2C(=O)c2n[nH]c3ccccc23)n1	i
Cc1cc(-c2ccc(C)c(S(=O)(=O)NC3CCCCC3)c2)on1	i
O=C(NC1CCCC1)N1CCC2(CC1)CC(N(C(=O)c1ccccc1)C1CC1)CCO2 (stereo not drawn)	i
CCOC(=O)c1ccc2c(c1)N(Cc1ccccc1)C(=O)c1ccccc1S2	-13%
CCNC(=O)c1ccc(N2CC3CC(C2)[C@H]2CCCC(=O)N2C3)nc1 (stereo partly drawn)	-17%
CCC(Sc1nc2cc(OC)c(OC)cc2c(=O)n1Cc1ccc(OC)cc1)C(=O)NCCOC (stereo not drawn)	-3%
COc1ccc(F)c(CN2CCCC3(CCN(C(=O)c4ccsc4)C3)C2)c1 (stereo not drawn)	8%
SMILES	Pf Dd2 inh
Cc1ccc(NC(=O)Cn2cc(S(=O)(=O)Cc3ccc(F)cc3)c3ccccc32)cc1Cl	i
COCCN1CCNc2nc(CNc3ccon3)n(Cc3ccccc3)c2C1=O	11µM*
COCCNC(=O)CCC1CCN(S(=O)(=O)c2cccc(F)c2)CC1	-14%
COCCOc1cc(C)c2c(c1C)C[C@H]([C@H](C)C(=O)Nc1ccccn1)CC2	13µM*
Cn1cnc(C(=O)N2CCC(F)(c3nc(-c4ccncc4)no3)CC2)c1	1%
O=C(Cn1nc2n(c1=O)CCCC2)Nc1ccc2c(c1)OCO2	20%
COCC1CN(C(C)=O)CC12CCN(C(=O)NCCc1ccccc1)CC2 (stereo not drawn)	i
CCC(C)NC(=O)c1cnn(-c2ccc(Cl)cc2)c1C1CCN(C(=O)OC(C)(C)C)CC1 (stereo not drawn)	11µM*
O=C(c1ccccc1F)N1CCC2(CC1)COc1ccccc1CN2	1.1µM*
O=C(NCc1ccccc1)c1cn(C2CN(C(=O)NCc3ccccc3)C2)nn1	-15%
COc1cccc(NC(=O)Cn2nc3c(cc2=O)CCCCC3)c1	-19%
c1ccc(-c2nc3ncccc3[nH]2)nc1	19%[44.1 µM]
COCCN1CCCCCC(O)c2cc(C(=O)NCCc3ccccn3)ccc21 (stereo not drawn)	i
Cc1ccc(C)c(N2CCN(C(=O)c3noc4c3CCCCC4)CC2)c1	i
CC(=O)NC1CC2(CCN(C(=O)c3ccccc3)CC2)c2ccccc21 (stereo not drawn)	7%
COc1ccc(-c2noc(-c3cccn3CC(=O)Nc3ccc(C)c(C)c3)n2)cc1F	i
Cc1c(CN2CCC(O)(c3ccccc3)[C@H](N3CCCC3)C2)cnn1C (stereo partly drawn)	0.45µM*
COc1ccccc1CN1CC[C@H](c2nc3ccc(C(F)(F)F)cc3[nH]2)C1	8.9µM*
Cc1nn(-c2ccc(C(C)(C)C)cc2)c(C)c1[C@@H]1C=C[C@@H](NC(=O)Nc2ccccc2)C1	-13%[44.1 µM]
Cc1ccc2nc(Nc3cccc(Cl)c3C)c(-n3nc(C)cc3C)nc2c1	35%[5.79 µM]
Cc1ccc(-n2nc(C(=O)N3CCN(c4ccc(F)cc4)CC3)c(=O)n(C)c2=O)cc1	-7%
